A selection: hits, their analogues and other compounds. The true share with any hit is near 2.8%.
Platelet DG rel: inhibitors of platelet dense granule secretion, primary screen, cell-based, MLPCN, human platelets; human platelet-rich plasma, SFLLRN dense granule ATP release, luminescence; inhibition, %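 (compounds screened at 7.5 µM in platelet-rich plasma)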; actives 0.22% (n = 300,000); AID 1663, 2009;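 active means mean replicate score, as percent of positive control, at or above 50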
AHR act: AHR activators, primary screen, cell-based, luminescence, luciferase reporter, human. Aryl hydrocarbon receptor (Homo sapiens), P35869. activation, % at 5 µM. actives 2.5% (n = 320,000). AID 2796, 2010. AHR-responsive luciferase reporter cells; in the data active means activation above about 47%;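 further: 0% = vehicle wells and 100% = reference agonist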
HIF act: HIF pathway transcriptional activators, primary screen, cell-based, U2OS HRE-luciferase, luminescence; U2OS HRE-luciferase reporter; normalized: DMSO 0%, desferrioxamine 100%; activation, % at 7.5 µM (by protocol); actives 0.32% (n = 300,000); AID 1910, 2009;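 active means mean activation of at least 10% of the iron chelator positive control signal, with at least half of replicates also reaching 10%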
PolyA inh: polyadenylation inhibitors in yeast reporter cells, primary screen, luminescence, S. cerevisiae | S. cerevisiae SKY197-pL101 polyadenylation reporter, beta-gal luminescence; efflux-impaired pdr1/pdr3 knockout yeast; score 100 = 6 SD above DMSO | activity score, % at 12 µM | actives 0.02% (n = 300,000);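 active means lowest replicate activity score at least 50, where 100 means six control SD above control mean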;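 further: yeast exposed to compound for 9 h at 30 °C; higher score means more reporter readthrough which indicates perturbed polyadenylation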
p-CIP stab down: p/CIP-EGFP fusion destabilizers, primary screen, fluorescence, F442A cells | Q05BA5 | 16 h | decrease of EGFP signal, % at 10 µM | actives 0.01% (n = 290,000) | AID 1984, 2009;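 active means EGFP signal decrease of at least 30% at 10 µM or well 3 SD below plate mean, unless failing retest; inactive means the rest, including hits failing retest or dose response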
Target sequence (Q05BA5 1-1403): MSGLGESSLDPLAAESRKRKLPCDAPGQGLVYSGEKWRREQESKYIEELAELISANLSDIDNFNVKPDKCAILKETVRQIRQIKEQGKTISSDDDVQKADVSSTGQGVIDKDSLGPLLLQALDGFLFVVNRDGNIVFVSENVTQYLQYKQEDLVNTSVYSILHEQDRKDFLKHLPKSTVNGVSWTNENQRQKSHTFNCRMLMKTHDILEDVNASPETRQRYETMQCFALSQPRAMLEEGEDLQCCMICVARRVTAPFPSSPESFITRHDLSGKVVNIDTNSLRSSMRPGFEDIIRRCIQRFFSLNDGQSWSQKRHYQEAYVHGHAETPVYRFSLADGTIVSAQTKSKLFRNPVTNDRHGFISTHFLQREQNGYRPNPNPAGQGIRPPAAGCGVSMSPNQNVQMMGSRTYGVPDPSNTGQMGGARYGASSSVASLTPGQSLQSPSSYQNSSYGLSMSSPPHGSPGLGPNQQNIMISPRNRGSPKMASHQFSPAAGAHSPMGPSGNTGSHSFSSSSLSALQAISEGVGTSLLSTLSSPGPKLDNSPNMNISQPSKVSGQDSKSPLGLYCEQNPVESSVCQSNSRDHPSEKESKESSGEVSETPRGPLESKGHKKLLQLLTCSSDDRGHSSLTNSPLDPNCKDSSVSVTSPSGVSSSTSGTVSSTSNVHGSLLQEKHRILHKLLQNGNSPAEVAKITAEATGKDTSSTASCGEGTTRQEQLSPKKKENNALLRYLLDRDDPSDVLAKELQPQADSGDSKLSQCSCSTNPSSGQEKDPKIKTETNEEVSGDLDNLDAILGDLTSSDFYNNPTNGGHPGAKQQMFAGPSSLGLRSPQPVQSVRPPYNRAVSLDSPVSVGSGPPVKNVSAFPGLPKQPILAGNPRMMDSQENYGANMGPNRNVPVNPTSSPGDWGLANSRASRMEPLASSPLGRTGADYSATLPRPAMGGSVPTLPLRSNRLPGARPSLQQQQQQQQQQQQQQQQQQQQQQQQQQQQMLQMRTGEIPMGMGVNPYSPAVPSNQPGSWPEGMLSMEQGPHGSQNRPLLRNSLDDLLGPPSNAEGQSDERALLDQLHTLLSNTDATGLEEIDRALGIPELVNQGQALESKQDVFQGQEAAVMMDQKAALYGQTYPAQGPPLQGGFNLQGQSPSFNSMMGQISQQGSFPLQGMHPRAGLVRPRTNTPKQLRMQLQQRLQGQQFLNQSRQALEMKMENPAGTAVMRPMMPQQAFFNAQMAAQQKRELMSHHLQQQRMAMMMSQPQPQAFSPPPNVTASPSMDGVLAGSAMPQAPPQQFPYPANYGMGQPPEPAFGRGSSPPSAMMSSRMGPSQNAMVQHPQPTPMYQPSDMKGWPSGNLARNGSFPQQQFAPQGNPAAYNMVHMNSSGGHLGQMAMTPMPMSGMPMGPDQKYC
AHR act confirm: AHR activators, confirmation, cell-based, luminescence, luciferase reporter, human. shares compounds with AHR act. human cells, AHR-responsive luciferase reporter. activation, % at 9 µM. actives 87% (n = 2,300). AID 2845, 2010; in the data active means activation above about 49%;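 further: HepG2 hepatoma cells carrying a DRE-driven firefly luciferase reporter; 0% = vehicle wells and 100% = reference agonist wells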
PXR counter: human PXR activators, counter-screen for AHR activator project, cell-based, luciferase luminescence; shares compounds with AHR act; cell-based PXR reporter; activation, % at 11.6 µM; actives 88% (n = 2,300); in the data active means activation above about 11%;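 further: human hepatoma DPX-2 cells expressing full-length human PXR; 0% = DMSO and 100% = reference agonist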
* hit, by the source's call; . = not tested or not shown.

SMILES	Platelet DG rel	AHR act	HIF act	PolyA inh	p-CIP stab down	AHR act confirm	PXR counter
O=C(N/N=C/c1ccc(-n2ccnc2)cc1)c1cccs1	-2	97*	2	-7	10	65*	23*
Cc1cc(NCCCn2ccnc2)n2nc(-c3ccc(Cl)cc3)cc2n1	0	134*	0	12	2	110*	18*
Cc1ccc(NC(=O)CSc2nnnn2-c2ccc3c(c2)OCO3)cc1C	-1	159*	0	13	-5	167*	226*
CC1CCCN(C(=O)c2cc3c(-c4ccc(Cl)cc4)nn(C)c3s2)C1 (stereo unspecified)	-8	82*	.	6	7	80*	23*
CCCCNC(=O)NNC(=O)c1cc(C)on1	-3	1	0	-12	-2	.	.
CC(=O)c1ccc(N=Nc2ccc(N(C)C)cc2)cc1	26	0	1	-2	-3	.	.
COc1ccccc1NC(=O)Cn1cnc2c(cnn2-c2ccc(C)c(C)c2)c1=O	0	6	0	12	-6	.	.
OCCNc1nc(-c2ccccc2)nc2c1oc1ccccc12	-21	104*	0	-9	3	96*	26*
Cc1ccc(NC(=S)N2CCN(CCN3C(=O)c4cccc5cccc(c45)C3=O)CC2)cc1	0	107*	0	3	6	110*	57*
COc1ccc(-c2cnc3ccccc3n2)cc1NC(=O)CNC(=O)c1ccccc1	-24	117*	0	1	-18	35	42*
COc1cc(-c2nc(CN3CCCCC3CCNC(C)=O)c(C)o2)ccc1F (stereo unspecified)	0	1	0	-4	-1	.	.
O=C(NCCc1ccncc1)Nc1cccc(Cl)c1	1	90*	-1	7	-2	56*	17*
CCOC(=O)c1oc2ccccc2c1NC(=O)COC	-12	89*	0	-7	10	104*	15*
C/C(=N\Nc1ccc([N+](=O)[O-])cc1)c1cc2ccccc2o1	3	81*	0	-9	-52	128*	15*
O=[N+]([O-])c1cccc(C(=Nc2ccccc2)NO)c1	2	19	0	-11	-5	.	.
CNC(=S)N(Cc1ccco1)Cc1cc2cc3c(cc2[nH]c1=O)OCCO3	-2	37	0	15	2	.	.
CC1CCN(C2=NC(=O)/C(=C/c3cn(-c4ccccc4)nc3-c3cccc(S(=O)(=O)N(C)C)c3)S2)CC1	0	2	0	-3	-26	.	.
CCN1CCCC1CN(Cc1cc2ccc(C)cc2[nH]c1=O)C(=S)Nc1ccc(OC)cc1 (stereo unspecified)	-6	-1	-36	-12	8	.	.
CCn1c(C)csc1=NC(=O)c1ccccc1O	6	93*	2	-18	-8	95*	15*
COc1ccccc1/C=N/NC(=O)c1ccc(C)nc1	1	10	-1	6	-8	.	.
CCCNC(=O)COc1cccc(C(=O)NCc2ccccc2)c1	-5	2	0	13	-3	.	.
O=C(CNC(=O)c1ccc(Br)cc1)NCc1cccnc1	2	3	-1	5	2	.	.
COc1cccc(-c2nc(-c3ccccc3)no2)c1	8	38	0	4	2	.	.
CCc1cc(OCCOCCN(C)C)ccc1Cl	-1	-1	-1	-10	5	.	.
COc1cc(N)ccc1NC(=O)c1cc2ccccc2o1	-4	107*	-23	-17	-3	141*	12*
COc1ccc(OC)c2sc(NC(=O)CCS(=O)(=O)c3ccccc3)nc12	7	115*	0	-7	.	63*	24*

Screens: PubChem BioAssay, several laboratories
